PubChem BioAssay AID1159580 (chemical genetic matrix, 2015)
Among all 5,500 compounds or so, about 2,000 (36%) were called active. About 18% were inconclusive and are not listed. No stated cut-off is given here; in the data, active means normalized growth mostly below about 0.91 (no sharp cut-off); inconclusive means no clear call, values can overlap the other calls; inactive means mostly above about 0.92. The list shows a part of the results.

Assay: chemical genetic growth profiling, strain panel (AID 1159580);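 further: tested at 20 µM; growth read once vehicle control cultures reached saturation at 30 °C; 1 = growth at the plate median or of vehicle wells; lower values mean less growth of the strain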
Settings: growth OD

Measured: normalized growth

COc1cccc(OC)c1C(=O)N[C@@H]1C(=O)N2[C@@H]1SC(C)(C)[C@@H]2C(=O)O
inactive: S. cerevisiae deletion strains, locus YJR066W, strain TOR1, active compounds read low 0.974 | S. cerevisiae deletion strains, locus YJR075W, strain HOC1, active compounds read low 0.998 | S. cerevisiae deletion strains, locus YKL009W, strain mrt4, active compounds read low 0.946 | S. cerevisiae deletion strains, locus YKL068W, active compounds read low 0.975 | S. cerevisiae deletion strains, locus YKL085W, strain MDH1 (second series), active compounds read low 0.986 | S. cerevisiae deletion strains, locus YKL085W, strain MDH1, active compounds read low 0.986 | S. cerevisiae deletion strains, locus YKL160W, strain elf1, active compounds read low 0.978 | S. cerevisiae deletion strains, locus YKR001C, strain vps1, active compounds read low 0.973 | S. cerevisiae deletion strains, locus YKR026C, strain gcn3, active compounds read low 1 | S. cerevisiae deletion strains, locus YKR091W, strain srl3, active compounds read low 1 | S. cerevisiae deletion strains, locus YLL001W, strain dnm1, active compounds read low 0.963 | S. cerevisiae deletion strains, locus YLL026W, active compounds read low 0.993 | S. cerevisiae deletion strains, locus YLL041C, strain sdh2, active compounds read low 0.994 | S. cerevisiae deletion strains, locus YLR027C, strain aat2, active compounds read low 0.995 | S. cerevisiae deletion strains, locus YLR039C, strain RIC1, active compounds read low 1 | S. cerevisiae deletion strains, locus YLR058C, strain SHM2, active compounds read low 1.01 | S. cerevisiae deletion strains, locus YLR102C, strain apc9, active compounds read low 0.985 | S. cerevisiae deletion strains, locus YLR113W, strain HOG1, active compounds read low 0.982 | S. cerevisiae deletion strains, locus YLR221C, strain rsa3, active compounds read low 1 | S. cerevisiae deletion strains, locus YLR258W, strain gsy2, active compounds read low 0.999 | S. cerevisiae deletion strains, locus YLR262C, strain YPT6 (second series), active compounds read low 1 | S. cerevisiae deletion strains, locus YLR262C, strain YPT6, active compounds read low 1.03 | S. cerevisiae deletion strains, locus YLR268W, strain sec22, active compounds read low 0.993 | S. cerevisiae deletion strains, locus YLR320W, strain mms22, active compounds read low 0.986 | S. cerevisiae deletion strains, locus YLR330W, strain CHS5, active compounds read low 0.993 | S. cerevisiae deletion strains, locus YLR342W, strain FKS1 (second series), active compounds read low 1.03 | S. cerevisiae deletion strains, locus YLR342W, strain FKS1, active compounds read low 0.988 | S. cerevisiae deletion strains, locus YLR357W, strain rsc2, active compounds read low 0.994 | S. cerevisiae deletion strains, locus YLR370C, strain arc18, active compounds read low 1.01 | S. cerevisiae deletion strains, locus YLR371W, strain rom2, active compounds read low 0.993 | S. cerevisiae deletion strains, locus YLR384C, strain iki3, active compounds read low 0.991 | S. cerevisiae deletion strains, locus YLR418C, strain cdc73, active compounds read low 0.996 | S. cerevisiae deletion strains, locus YML016C, strain PPZ1, active compounds read low 1 | S. cerevisiae deletion strains, locus YML032C, strain rad52, active compounds read low 0.991 | S. cerevisiae deletion strains, locus YML120C, strain ndi1, active compounds read low 0.992 | S. cerevisiae deletion strains, locus YML124C, strain tub3, active compounds read low 0.991 | S. cerevisiae deletion strains, locus YMR058W, strain fet3, active compounds read low 1 | S. cerevisiae deletion strains, locus YMR078C, strain ctf18, active compounds read low 0.995 | S. cerevisiae deletion strains, locus YMR125W, strain sto1, active compounds read low 1.02 | S. cerevisiae deletion strains, locus YMR129W, active compounds read low 0.992 | S. cerevisiae deletion strains, locus YMR205C, strain PFK2, active compounds read low 0.991 | S. cerevisiae deletion strains, locus YMR223W, strain ubp8, active compounds read low 1.01 | S. cerevisiae deletion strains, locus YMR231W, strain pep5, active compounds read low 0.997 | S. cerevisiae deletion strains, locus YMR263W, strain SAP30, active compounds read low 0.972 | S. cerevisiae deletion strains, locus YMR307W, strain GAS1, active compounds read low 1.25 | S. cerevisiae deletion strains, locus YNL067W, strain RPL9B, active compounds read low 0.962 | S. cerevisiae deletion strains, locus YNL071W, strain lat1, active compounds read low 1 | S. cerevisiae deletion strains, locus YNL128W, strain TEP1, active compounds read low 0.974 | S. cerevisiae deletion strains, locus YNL153C, strain GIM3, active compounds read low 1.01 | S. cerevisiae deletion strains, locus YNL183C, strain NPR1, active compounds read low 0.971 | S. cerevisiae deletion strains, locus YNL209W, strain ssb2, active compounds read low 1.01 | S. cerevisiae deletion strains, locus YNL233W, strain BNI4, active compounds read low 1.01 | S. cerevisiae deletion strains, locus YNL248C, strain rpa49, active compounds read low 1.01 | S. cerevisiae deletion strains, locus YNL250W, strain rad50, active compounds read low 0.921 | S. cerevisiae deletion strains, locus YNL271C, strain bni1, active compounds read low 0.991 | S. cerevisiae deletion strains, locus YNL298W, strain CLA4, active compounds read low 0.98 | S. cerevisiae deletion strains, locus YNL307C, strain MCK1, active compounds read low 1 | S. cerevisiae deletion strains, locus YNL322C, strain KRE1 (second series), active compounds read low 1.01 | S. cerevisiae deletion strains, locus YNL322C, strain KRE1, active compounds read low 1 | S. cerevisiae deletion strains, locus YNR049C, strain mso1, active compounds read low 0.995 | S. cerevisiae deletion strains, locus YNR052C, strain pop2, active compounds read low 0.987 | S. cerevisiae deletion strains, locus YOL006C, strain TOP1, active compounds read low 1.01 | S. cerevisiae deletion strains, locus YOL012C, strain htz1 0.716 | S. cerevisiae deletion strains, locus YOR001W, strain rrp6, active compounds read low 0.99 | S. cerevisiae deletion strains, locus YOR061W, strain CKA2, active compounds read low 1 | S. cerevisiae deletion strains, locus YOR069W, strain VPS5, active compounds read low 0.999 | S. cerevisiae deletion strains, locus YOR070C, strain gyp1, active compounds read low 1.01 | S. cerevisiae deletion strains, locus YOR080W, strain dia2, active compounds read low 0.99 | S. cerevisiae deletion strains, locus YOR083W, strain WHI5, active compounds read low 0.95 | S. cerevisiae deletion strains, locus YOR106W, strain vam3, active compounds read low 0.994 | S. cerevisiae deletion strains, locus YOR136W, strain idh2, active compounds read low 0.992 | S. cerevisiae deletion strains, locus YOR144C, strain elg1, active compounds read low 0.989 | S. cerevisiae deletion strains, locus YOR184W, strain ser1, active compounds read low 0.996 | S. cerevisiae deletion strains, locus YOR231W, strain MKK1, active compounds read low 0.988 | S. cerevisiae deletion strains, locus YOR265W, strain rbl2, active compounds read low 1 | S. cerevisiae deletion strains, locus YOR270C, strain vph1, active compounds read low 1 | S. cerevisiae deletion strains, locus YOR290C, strain snf2, active compounds read low 1 | S. cerevisiae deletion strains, locus YOR316C, strain cot1, active compounds read low 0.977 | S. cerevisiae deletion strains, locus YPL051W, strain arl3, active compounds read low 0.989 | S. cerevisiae deletion strains, locus YPL055C, strain LGE1, active compounds read low 0.968 | S. cerevisiae deletion strains, locus YPL078C, strain atp4, active compounds read low 0.97 | S. cerevisiae deletion strains, locus YPL106C, strain sse1, active compounds read low 1.03 | S. cerevisiae deletion strains, locus YPL240C, strain hsp82, active compounds read low 0.999 | S. cerevisiae deletion strains, locus YPL241C, strain CIN2, active compounds read low 1 | S. cerevisiae deletion strains, locus YPL256C, strain CLN2, active compounds read low 1.06 | S. cerevisiae deletion strains, locus YPR141C, strain kar3, active compounds read low 0.972 | S. cerevisiae deletion strains, locus YPR163C, strain tif3, active compounds read low 0.987 | S. cerevisiae deletion strains, locus YPR167C, strain met16, active compounds read low 0.979 | S. cerevisiae deletion strains, strain wtn01, active compounds read low 1.01 | S. cerevisiae strains, strain wild type, active compounds read low 1
